# Columns and labels:
# [1] = molecular target: T1, Serine/threonine-protein kinase Nek9 (Homo sapiens) (UniProt Q8TD19); conditions: at 1 µM;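 also: each value is a mean percent inhibition of NEK9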
# T1 sequence (whole entry): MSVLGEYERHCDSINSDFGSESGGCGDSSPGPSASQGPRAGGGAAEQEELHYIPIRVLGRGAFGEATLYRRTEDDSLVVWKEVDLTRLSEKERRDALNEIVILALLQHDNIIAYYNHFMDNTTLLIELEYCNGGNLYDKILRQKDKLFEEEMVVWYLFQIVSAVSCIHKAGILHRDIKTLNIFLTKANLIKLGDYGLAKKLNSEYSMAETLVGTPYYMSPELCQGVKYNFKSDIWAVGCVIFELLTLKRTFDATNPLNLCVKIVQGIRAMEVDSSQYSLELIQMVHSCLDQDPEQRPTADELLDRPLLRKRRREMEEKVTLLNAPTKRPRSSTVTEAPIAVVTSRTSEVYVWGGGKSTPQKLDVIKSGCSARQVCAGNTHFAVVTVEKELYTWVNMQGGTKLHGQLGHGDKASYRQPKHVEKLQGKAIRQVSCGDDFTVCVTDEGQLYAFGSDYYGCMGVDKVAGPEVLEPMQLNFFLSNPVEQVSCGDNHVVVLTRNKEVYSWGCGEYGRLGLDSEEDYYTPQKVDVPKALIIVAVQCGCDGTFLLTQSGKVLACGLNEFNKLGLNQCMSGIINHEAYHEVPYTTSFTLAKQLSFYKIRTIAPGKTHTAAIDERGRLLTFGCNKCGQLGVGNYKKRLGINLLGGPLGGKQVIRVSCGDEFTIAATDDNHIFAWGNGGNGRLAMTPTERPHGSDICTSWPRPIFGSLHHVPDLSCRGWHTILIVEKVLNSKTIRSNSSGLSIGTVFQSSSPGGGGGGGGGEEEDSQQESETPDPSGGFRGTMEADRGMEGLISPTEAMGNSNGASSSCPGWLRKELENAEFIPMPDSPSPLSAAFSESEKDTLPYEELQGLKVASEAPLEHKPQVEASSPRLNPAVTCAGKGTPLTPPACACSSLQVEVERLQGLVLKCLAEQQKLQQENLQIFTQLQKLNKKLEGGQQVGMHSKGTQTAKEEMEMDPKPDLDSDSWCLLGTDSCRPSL
# [2] = molecular target: Serine/threonine-protein kinase PLK1 (Homo sapiens) (UniProt P53350); conditions: at 0.1 µM
# [3] = molecular target: Serine/threonine-protein kinase PLK1 (Homo sapiens) (UniProt P53350); conditions: at 1 µM
# [4] = molecular target: T2, Dual specificity protein kinase TTK (Homo sapiens) (UniProt P33981); conditions: at 0.1 µM
# T2 sequence (whole entry): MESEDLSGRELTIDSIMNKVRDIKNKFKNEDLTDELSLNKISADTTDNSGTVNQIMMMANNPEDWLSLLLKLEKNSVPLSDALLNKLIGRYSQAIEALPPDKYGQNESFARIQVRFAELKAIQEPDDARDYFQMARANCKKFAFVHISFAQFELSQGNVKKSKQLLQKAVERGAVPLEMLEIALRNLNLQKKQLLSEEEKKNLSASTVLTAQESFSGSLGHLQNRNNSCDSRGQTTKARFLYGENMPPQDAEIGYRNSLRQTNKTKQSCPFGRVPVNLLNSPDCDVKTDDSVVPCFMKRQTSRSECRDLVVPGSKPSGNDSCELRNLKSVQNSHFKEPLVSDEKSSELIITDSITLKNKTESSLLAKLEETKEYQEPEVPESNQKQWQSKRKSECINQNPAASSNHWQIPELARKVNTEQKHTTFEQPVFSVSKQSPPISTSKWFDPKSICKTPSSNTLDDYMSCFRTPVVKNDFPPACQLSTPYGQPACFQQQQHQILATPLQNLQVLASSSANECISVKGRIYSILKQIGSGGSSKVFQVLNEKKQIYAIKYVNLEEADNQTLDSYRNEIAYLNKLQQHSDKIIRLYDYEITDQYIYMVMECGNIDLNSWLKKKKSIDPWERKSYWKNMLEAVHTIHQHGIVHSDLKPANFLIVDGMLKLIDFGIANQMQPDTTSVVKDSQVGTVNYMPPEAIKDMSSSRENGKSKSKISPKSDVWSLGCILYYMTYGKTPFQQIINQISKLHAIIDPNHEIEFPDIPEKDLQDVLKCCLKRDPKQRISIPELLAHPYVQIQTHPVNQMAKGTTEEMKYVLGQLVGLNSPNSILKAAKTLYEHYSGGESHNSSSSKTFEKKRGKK
# [5] = system: T3, Receptor-type tyrosine-protein kinase FLT3 (Homo sapiens), P36888 [D835Y]; conditions: at 1 µM
# T3 sequence (whole entry): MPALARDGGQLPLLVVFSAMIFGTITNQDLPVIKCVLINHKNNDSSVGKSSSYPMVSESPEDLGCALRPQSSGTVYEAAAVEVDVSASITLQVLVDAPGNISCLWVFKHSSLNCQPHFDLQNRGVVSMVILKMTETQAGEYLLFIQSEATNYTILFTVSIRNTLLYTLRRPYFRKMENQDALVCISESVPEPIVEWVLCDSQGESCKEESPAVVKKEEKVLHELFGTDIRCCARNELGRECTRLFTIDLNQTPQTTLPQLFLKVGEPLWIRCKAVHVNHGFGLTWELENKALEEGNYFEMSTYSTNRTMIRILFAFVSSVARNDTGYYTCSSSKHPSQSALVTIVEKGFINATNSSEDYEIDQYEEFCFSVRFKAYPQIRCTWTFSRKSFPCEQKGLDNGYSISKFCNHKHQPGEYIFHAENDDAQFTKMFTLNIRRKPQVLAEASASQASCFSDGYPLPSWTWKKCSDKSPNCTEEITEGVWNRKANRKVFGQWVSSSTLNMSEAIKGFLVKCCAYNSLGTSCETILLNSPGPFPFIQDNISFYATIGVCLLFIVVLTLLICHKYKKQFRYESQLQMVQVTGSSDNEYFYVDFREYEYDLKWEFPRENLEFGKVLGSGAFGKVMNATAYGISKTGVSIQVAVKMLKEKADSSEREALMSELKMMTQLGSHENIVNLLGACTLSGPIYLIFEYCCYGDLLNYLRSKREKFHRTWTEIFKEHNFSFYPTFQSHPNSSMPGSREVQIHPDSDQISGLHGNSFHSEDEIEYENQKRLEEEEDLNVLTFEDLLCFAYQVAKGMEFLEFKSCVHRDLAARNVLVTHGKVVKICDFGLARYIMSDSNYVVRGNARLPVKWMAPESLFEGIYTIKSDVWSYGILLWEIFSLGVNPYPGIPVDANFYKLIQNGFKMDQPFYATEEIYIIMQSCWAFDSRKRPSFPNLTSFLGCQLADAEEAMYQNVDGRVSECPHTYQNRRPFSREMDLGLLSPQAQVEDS
# [6] = molecular target: Vascular endothelial growth factor receptor 3 (Homo sapiens) (UniProt P35916); conditions: at 0.1 µM
# Chain of Vascular endothelial growth factor receptor 3 (Homo sapiens) (P35916 whole entry): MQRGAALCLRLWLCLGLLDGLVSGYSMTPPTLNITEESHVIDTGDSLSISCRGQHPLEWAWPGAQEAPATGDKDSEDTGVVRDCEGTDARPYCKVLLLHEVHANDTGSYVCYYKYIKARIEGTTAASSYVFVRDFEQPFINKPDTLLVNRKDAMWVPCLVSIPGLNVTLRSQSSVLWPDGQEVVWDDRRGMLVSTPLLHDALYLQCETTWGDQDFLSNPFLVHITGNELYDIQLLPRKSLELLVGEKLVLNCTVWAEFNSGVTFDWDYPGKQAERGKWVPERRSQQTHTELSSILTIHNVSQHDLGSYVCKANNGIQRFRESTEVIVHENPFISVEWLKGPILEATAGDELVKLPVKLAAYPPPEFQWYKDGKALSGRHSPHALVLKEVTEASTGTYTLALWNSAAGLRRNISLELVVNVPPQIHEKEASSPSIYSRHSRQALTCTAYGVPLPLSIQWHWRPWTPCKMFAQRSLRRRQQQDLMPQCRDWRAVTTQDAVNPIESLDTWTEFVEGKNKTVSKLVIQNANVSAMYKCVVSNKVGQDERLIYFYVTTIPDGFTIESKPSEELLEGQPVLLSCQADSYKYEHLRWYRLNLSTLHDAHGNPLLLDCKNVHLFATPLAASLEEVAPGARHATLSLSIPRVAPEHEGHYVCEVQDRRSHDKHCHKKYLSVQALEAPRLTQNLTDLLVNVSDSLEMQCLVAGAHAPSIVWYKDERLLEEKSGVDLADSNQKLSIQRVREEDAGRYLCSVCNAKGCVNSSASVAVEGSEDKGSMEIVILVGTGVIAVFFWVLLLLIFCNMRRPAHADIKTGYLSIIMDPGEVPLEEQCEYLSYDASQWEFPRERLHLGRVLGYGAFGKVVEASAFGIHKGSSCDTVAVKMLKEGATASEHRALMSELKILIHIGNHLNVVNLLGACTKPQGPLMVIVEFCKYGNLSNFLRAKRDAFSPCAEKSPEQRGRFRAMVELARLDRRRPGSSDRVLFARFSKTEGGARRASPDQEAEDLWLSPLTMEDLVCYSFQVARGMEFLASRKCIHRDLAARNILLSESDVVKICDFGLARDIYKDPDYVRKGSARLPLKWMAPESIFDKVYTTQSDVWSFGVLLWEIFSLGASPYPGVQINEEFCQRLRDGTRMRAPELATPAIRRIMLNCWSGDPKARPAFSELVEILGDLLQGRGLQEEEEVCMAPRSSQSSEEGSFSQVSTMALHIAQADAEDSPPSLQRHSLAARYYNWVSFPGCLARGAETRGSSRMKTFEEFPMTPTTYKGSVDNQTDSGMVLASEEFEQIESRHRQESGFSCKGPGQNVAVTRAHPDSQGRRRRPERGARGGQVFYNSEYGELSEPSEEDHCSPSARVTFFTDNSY
# [7] = molecular target: Vascular endothelial growth factor receptor 3 (Homo sapiens) (UniProt P35916); conditions: at 1 µM
# [8] = molecular target: Macrophage colony-stimulating factor 1 receptor (Homo sapiens) (UniProt P07333); conditions: at 0.1 µM
# [9] = molecular target: Macrophage colony-stimulating factor 1 receptor (Homo sapiens) (UniProt P07333); conditions: at 1 µM
# [10] = molecular target: Tyrosine-protein kinase Fyn (Homo sapiens) (UniProt P06241); conditions: at 0.1 µM
# Chain of Tyrosine-protein kinase Fyn (Homo sapiens) (P06241 2-537 limits assumed): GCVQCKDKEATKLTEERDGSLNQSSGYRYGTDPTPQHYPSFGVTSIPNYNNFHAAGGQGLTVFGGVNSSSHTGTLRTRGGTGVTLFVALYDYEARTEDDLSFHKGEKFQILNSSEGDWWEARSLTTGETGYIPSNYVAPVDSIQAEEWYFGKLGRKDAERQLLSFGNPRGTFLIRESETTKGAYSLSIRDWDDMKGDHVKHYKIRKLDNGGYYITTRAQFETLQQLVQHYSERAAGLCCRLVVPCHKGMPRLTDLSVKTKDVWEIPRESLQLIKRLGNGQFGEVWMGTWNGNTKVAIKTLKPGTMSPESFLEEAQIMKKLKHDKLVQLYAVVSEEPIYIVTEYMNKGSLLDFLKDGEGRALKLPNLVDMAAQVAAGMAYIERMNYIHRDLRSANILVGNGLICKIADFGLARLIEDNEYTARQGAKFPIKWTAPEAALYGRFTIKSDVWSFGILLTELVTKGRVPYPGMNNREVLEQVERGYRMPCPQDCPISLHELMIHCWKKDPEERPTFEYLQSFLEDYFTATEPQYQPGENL
# [11] = molecular target: Tyrosine-protein kinase Fyn (Homo sapiens) (UniProt P06241); conditions: at 1 µM
# [12] = molecular target: Tyrosine-protein kinase HCK (Homo sapiens) (UniProt P08631); conditions: at 0.1 µM
# Chain of Tyrosine-protein kinase HCK (Homo sapiens) (P08631 2-526 limits assumed): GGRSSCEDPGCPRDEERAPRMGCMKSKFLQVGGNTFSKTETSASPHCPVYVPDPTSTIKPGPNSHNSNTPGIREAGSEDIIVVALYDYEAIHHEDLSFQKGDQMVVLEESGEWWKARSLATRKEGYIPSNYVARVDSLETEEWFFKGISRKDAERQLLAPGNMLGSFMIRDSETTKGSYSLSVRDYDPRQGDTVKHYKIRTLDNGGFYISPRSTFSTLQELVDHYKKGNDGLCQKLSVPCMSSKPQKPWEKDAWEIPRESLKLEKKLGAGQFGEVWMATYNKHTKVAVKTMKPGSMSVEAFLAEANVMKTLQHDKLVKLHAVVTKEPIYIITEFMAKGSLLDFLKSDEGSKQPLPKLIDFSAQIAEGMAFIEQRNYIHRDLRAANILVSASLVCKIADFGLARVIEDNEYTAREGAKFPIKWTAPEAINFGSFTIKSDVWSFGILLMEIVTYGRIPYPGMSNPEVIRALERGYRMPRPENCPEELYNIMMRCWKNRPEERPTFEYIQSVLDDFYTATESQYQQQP
# [13] = molecular target: Tyrosine-protein kinase HCK (Homo sapiens) (UniProt P08631); conditions: at 1 µM
# [14] = molecular target: Insulin-like growth factor 1 receptor (Homo sapiens) (UniProt P08069); conditions: at 0.1 µM
# Chain of Insulin-like growth factor 1 receptor (Homo sapiens) (P08069 31-736 limits assumed): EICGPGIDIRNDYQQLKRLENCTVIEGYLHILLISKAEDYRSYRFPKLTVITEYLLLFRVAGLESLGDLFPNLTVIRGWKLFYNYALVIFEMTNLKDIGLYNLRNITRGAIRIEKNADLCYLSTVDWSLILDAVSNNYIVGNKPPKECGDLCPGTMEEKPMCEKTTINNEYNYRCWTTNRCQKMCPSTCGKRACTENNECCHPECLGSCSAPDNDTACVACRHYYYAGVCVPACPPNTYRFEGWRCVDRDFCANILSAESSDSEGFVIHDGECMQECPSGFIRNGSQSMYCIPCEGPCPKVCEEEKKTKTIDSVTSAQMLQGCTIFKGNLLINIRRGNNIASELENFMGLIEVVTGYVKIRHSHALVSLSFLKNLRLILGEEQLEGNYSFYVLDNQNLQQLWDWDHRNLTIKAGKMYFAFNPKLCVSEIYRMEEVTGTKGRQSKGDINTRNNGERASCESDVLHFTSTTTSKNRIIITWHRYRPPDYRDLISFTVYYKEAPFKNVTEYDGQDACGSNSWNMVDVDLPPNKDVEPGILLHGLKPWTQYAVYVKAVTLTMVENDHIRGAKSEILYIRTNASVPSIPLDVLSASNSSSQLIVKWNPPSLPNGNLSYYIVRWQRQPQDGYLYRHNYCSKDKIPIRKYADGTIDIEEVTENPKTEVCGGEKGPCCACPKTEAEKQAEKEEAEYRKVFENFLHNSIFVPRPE
# Chain of Insulin-like growth factor 1 receptor (Homo sapiens) (P08069 741-1367 limits assumed): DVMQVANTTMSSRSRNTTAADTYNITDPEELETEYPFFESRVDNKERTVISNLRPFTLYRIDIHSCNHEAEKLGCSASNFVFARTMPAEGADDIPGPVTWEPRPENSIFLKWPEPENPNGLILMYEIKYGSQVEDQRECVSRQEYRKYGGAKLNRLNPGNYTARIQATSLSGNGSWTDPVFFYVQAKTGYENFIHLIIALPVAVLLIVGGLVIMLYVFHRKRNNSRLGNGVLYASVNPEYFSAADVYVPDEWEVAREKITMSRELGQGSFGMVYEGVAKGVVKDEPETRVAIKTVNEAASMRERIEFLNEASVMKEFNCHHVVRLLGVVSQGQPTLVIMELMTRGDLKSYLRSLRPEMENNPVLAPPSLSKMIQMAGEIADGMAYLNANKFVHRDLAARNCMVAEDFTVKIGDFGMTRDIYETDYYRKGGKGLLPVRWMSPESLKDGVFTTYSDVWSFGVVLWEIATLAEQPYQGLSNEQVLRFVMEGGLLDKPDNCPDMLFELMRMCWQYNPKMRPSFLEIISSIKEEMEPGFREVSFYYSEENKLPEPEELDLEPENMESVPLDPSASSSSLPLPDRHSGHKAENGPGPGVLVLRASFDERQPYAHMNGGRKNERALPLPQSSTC
# [15] = molecular target: Insulin-like growth factor 1 receptor (Homo sapiens) (UniProt P08069); conditions: at 1 µM
# [16] = molecular target: Insulin receptor (Homo sapiens) (UniProt P06213); conditions: at 0.1 µM
# [17] = molecular target: Insulin receptor (Homo sapiens) (UniProt P06213); conditions: at 1 µM
# [18] = molecular target: Insulin receptor-related protein (Homo sapiens) (UniProt P14616); conditions: at 0.1 µM
# Chain of Insulin receptor-related protein (Homo sapiens) (P14616 27-742 limits assumed): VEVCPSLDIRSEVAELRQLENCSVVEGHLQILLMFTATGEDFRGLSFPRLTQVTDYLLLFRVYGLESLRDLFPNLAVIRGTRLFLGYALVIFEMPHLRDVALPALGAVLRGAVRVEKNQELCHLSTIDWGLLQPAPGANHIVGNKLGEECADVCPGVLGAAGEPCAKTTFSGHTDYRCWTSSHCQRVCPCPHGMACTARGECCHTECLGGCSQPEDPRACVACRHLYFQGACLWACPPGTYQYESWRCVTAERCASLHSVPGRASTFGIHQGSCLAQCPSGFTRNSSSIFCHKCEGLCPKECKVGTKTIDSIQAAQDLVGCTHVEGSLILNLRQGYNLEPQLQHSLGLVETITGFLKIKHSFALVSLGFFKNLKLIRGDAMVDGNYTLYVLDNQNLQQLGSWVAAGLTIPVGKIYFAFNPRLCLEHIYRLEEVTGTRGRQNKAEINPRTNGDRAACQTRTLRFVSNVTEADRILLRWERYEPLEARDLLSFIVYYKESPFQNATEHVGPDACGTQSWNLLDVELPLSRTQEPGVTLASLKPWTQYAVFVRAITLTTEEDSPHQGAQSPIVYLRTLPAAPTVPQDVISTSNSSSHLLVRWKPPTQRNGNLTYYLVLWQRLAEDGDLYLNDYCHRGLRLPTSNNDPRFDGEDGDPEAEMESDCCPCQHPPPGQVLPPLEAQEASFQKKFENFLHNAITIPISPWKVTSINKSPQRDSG
# Chain of Insulin receptor-related protein (Homo sapiens) (P14616 747-1297 limits assumed): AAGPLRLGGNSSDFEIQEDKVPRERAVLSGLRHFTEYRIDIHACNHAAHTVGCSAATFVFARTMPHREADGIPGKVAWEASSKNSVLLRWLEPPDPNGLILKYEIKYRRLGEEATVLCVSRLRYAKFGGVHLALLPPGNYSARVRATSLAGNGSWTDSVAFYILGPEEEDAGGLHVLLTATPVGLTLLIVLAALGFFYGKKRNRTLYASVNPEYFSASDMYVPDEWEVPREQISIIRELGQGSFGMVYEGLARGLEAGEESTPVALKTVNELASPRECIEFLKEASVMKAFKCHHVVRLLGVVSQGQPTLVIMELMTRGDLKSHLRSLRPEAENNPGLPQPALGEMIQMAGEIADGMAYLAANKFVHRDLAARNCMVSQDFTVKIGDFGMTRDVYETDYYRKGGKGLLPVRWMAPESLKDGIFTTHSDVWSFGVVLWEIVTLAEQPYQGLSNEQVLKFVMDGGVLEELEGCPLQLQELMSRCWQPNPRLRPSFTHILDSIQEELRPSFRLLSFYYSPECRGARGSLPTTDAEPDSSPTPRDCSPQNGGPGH
# [19] = molecular target: Insulin receptor-related protein (Homo sapiens) (UniProt P14616); conditions: at 1 µM
# [20] = molecular target: T4, Tyrosine-protein kinase ITK/TSK (Homo sapiens) (UniProt Q08881); conditions: at 0.1 µM;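 also: mean percent inhibition of ITK from the GSK PKIS screen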
# T4 sequence (whole entry): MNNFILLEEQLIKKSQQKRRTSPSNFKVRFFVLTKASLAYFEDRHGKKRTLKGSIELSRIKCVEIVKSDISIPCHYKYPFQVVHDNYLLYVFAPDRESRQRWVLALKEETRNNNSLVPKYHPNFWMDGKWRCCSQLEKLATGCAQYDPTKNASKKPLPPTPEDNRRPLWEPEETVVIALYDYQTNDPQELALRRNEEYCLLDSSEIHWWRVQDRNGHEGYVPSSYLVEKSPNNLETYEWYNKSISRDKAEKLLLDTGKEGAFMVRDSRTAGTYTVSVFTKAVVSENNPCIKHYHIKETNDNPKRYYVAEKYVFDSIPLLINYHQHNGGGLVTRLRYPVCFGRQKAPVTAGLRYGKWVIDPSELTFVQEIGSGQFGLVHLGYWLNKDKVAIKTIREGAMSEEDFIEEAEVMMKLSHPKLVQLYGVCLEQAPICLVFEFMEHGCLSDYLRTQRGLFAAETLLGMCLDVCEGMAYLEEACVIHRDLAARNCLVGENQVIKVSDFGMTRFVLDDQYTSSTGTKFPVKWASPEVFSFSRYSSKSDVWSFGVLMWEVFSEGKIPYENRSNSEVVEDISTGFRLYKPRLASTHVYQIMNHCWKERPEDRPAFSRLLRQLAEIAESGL
SMILES,inhibition [1],inhibition [2],inhibition [3],inhibition [4],inhibition [5],inhibition [6],inhibition [7],inhibition [8],inhibition [9],inhibition [10],inhibition [11],inhibition [12],inhibition [13],inhibition [14],inhibition [15],inhibition [16],inhibition [17],inhibition [18],inhibition [19],inhibition [20]
FC(F)(F)c1cccc(Nc2nccc(-c3cnn4nc(-c5ccccc5)ccc34)n2)c1,8.66%,2.06%,-0.34%,3.1%,26.7%,-0.18%,6.91%,-2.73%,16.4%,0.72%,7.18%,1.72%,6.11%,-1.86%,-1.43%,-2.61%,1.45%,0.93%,0.27%,-0.41%
C#Cc1cccc(Nc2ncnc3ccc(OCCCCNCCS(C)(=O)=O)cc23)c1,10.2%,2.94%,2.68%,9.49%,1.41%,-5.89%,,4.11%,2.93%,-1.92%,2.18%,11.1%,20.5%,-0.58%,-2.48%,8.82%,4.34%,2.65%,2.49%,-1.95%
O=C1Nc2ccccc2/C1=C/Nc1ccc(-n2cncn2)cc1,12.4%,4.56%,2.82%,22.4%,45.8%,16.8%,40.2%,6.47%,34.5%,2.68%,7.09%,5.82%,11.7%,10.8%,16.7%,9.38%,14.8%,2.54%,5.98%,1.26%
CNC(=O)c1cncc(/C=C/c2c(C)cccc2C)c1,2.51%,1.18%,0.2%,1.49%,5.46%,,-8.92%,12%,44.4%,0.61%,29.6%,17.2%,58.9%,-3.76%,-5.13%,0.95%,4.95%,2.26%,1.08%,-3.14%
COc1cc(C)c(N(C)C(=O)CN(C)C)cc1Nc1nc(Nc2cccc(F)c2C(N)=O)c2cc[nH]c2n1,3.64%,2.25%,2.83%,4.16%,2.97%,,,-0.28%,4.04%,-3.95%,-2.41%,2.52%,4.78%,31.2%,81.6%,52.5%,107%,5.09%,17.1%,-2.44%
NS(=O)(=O)c1ccc(Nc2cc(-c3ccc(O)c(F)c3)n[nH]2)cc1,2.31%,-1.16%,-3.09%,-2.03%,34.1%,0.48%,16.5%,0.43%,23.6%,0.43%,9.16%,0.38%,11.1%,-1.39%,-0.67%,-3.62%,2.77%,-4.66%,-2.36%,0.74%
C[C@@H](Oc1cc(-n2cnc3ccc(OCC4CCN(C)CC4)cc32)sc1C(N)=O)c1ccccc1Cl,89.7%,,,93.6%,11.7%,5.35%,23.9%,4.53%,17.9%,4.31%,15.3%,8.11%,29.6%,6.33%,7.27%,6.64%,8.87%,2.3%,3.31%,2.76%
COc1cc(Nc2ncc3c(C)nc(-c4cccc(C(F)(F)F)c4)n3n2)cc(OC)c1OC,86.1%,,,8.36%,35.8%,-1.5%,2.6%,32.9%,79.8%,6.79%,39.7%,6.2%,22.6%,2.62%,5.74%,5.92%,8.95%,1.64%,3.39%,2.02%
Clc1ccc(CNc2nccc(-c3cnn4ncccc34)n2)cc1,-2.99%,2.4%,2.85%,0.13%,2.01%,-1.51%,1.12%,1.45%,10.5%,-1.29%,0.07%,5.97%,5.79%,2.48%,,0.04%,1.97%,2.17%,2.19%,0%
COc1cc(N2CCN(C(C)C)CC2)ccc1Nc1nc(Nc2ccc(F)cc2C(=O)NC[C@@H](O)CO)c2cc[nH]c2n1,15.3%,9.77%,38%,74%,,-9.16%,,1.22%,0.02%,0.03%,-0.08%,3.99%,5%,80.6%,92.6%,110%,116%,26.6%,78%,-1.99%
CN(c1ccc(NC(=O)Nc2c(Cl)cccc2Cl)cc1)c1ccnc(Nc2cccc(CS(C)(=O)=O)c2)n1,-6.03%,0.57%,0.37%,3.9%,28.8%,23%,41.7%,92.1%,96.2%,2.74%,12.4%,22.5%,48.9%,5.47%,4.63%,1.49%,3.45%,2.73%,4.71%,54.1%

# From ChEMBL document CHEMBL1961873, “Compounds: GSK PKIS; Assays: Nanosyn kinase panel” (2012)
